Screening results deposited in PubChem BioAssay by PCMD.
CatS block: human cathepsin S inhibition; hit rate 0.06% among 62,000; recombinant cathepsin S, AMC dipeptide fluorescence, pooled mixtures; inhibition, %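 (tested at 5 µM per compound within 10-compound mixtures)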; in the data active = inhibition above about 32%, passing the limit was not always enough; inconclusive = no clear call, values can overlap the other calls;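 note: 0% = enzyme without compound and 100% = blank without enzyme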
Target sequence (P25774 115-331 limits assumed): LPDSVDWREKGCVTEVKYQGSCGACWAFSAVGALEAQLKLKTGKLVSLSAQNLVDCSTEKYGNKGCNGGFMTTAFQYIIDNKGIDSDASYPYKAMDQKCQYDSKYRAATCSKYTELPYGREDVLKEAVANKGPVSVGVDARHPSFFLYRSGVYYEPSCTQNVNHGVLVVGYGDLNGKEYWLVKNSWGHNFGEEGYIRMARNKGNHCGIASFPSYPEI
C1s block: blocks human complement C1s protease activity. P09871. purified C1s, fluorogenic AMC substrate, pooled mixtures. mean inhibition % of two 10-compound mixtures (hits give high values), % at 5 µM (by protocol). hit rate 0.16% among 62,000. AID 538;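 active = inhibition above 20% in each of the two 10-compound mixture wells holding the compound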;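 note: 0% = enzyme wells lacking compound mixture and 100% = no-enzyme blank wells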
CatB block: blocks human cathepsin B protease activity | purified cathepsin B, fluorogenic substrate, fluorescence | inhibition, %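 (tested at 10 µM)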 | hit rate 0.1% among 63,000 | AID 453; in the data active = inhibition above about 21%;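 note: 0% = enzyme with no compound and 100% = no enzyme blank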
CatL block: blocks human cathepsin L protease activity; P07711; purified cathepsin L, fluorogenic substrate, fluorescence; inhibition, %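 (tested at 10 µM)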; hit rate 0.17% among 58,000; in the data active = inhibition above about 45%;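 note: 0% = enzyme with no compound and 100% = no enzyme blank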
Target sequence (P07711 114-288 limits assumed): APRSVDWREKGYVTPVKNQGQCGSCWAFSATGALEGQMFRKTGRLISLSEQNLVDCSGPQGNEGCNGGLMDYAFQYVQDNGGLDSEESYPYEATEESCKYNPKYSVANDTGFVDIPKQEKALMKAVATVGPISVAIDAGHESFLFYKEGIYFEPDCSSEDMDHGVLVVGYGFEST
Target sequence (P07711 292-333 limits assumed): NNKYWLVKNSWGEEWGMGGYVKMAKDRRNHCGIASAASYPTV
CatB mix inh: human cathepsin B inhibition by mixtures; Purified cathepsin B, AMC dipeptide fluorescence, compound mixtures; AID 488; hit rate 0.06% among 62,000; inhibition, %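 (ten-compound pools at 5 µM per compound and 50 µM total)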; P07858; in the data active = inhibition above about 22%, passing the limit was not always enough; inconclusive = no clear call, values can overlap the other calls;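 note: 0% = enzyme without compound and 100% = no enzyme blank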
Cathepsin G inh: blocks human cathepsin G enzyme activity. hit rate 0.2% among 62,000. inhibition, % at 5 µM (by protocol). P08311. AID 581. purified enzyme, AMC-tetrapeptide fluorescence, pooled mixtures;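 active = inhibition above 20% in each of the two mixture wells holding the compound; inactive = inhibition of 20% or less in either well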;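 note: 0% = enzyme control without mixture and 100% = blank lacking enzyme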
* marks the source's active call; other numbers are inactive results; ? = inconclusive; . = no result shown. Shown are actives, neighbours in structure and some others; about 0.58% of the full set was active somewhere.

SMILES	CatS block	C1s block	CatB block	CatL block	CatB mix inh	Cathepsin G inh
Cc1noc(/C=C/N(C)C)c1S(=O)(=O)N1CCN(c2ccccc2)CC1	-2.5	27.2	1.6	53.4*	0.1	6.7
Cc1cc(C)cc(C(=O)n2cnnc2N)c1	13.7	8.6	-1.5	10.0	-2.2	65.5*
Cn1nccc1C(=O)Nn1cnnc1	-24.9	-169.9	-6.6	7.7	-4.7	-23.4
O=C(c1csc2ccccc12)N1CCCCCC1	-20.3	-63.0	1.7	4.5	-18.1	-15.6
O=C(c1cc2c(=O)oc3ccccc3c2s1)N1CCN(c2ccccn2)CC1	7.5	-4.3	3.4	17.2	13.3	7.6
Nc1nncn1C(=O)c1ccccc1Cl	11.4	5.5	3.3	11.0	1.5	10.4
CC1CCN(CCCNC(=O)c2cc3c(=O)n(C)c4ccccc4c3n2C)CC1	?	-4.7	1.0	-1.4	0.3	5.6
Cc1ccc2c(C(=O)CN3CCCCC3CCO)c(C)[nH]c2c1 (configuration not stated)	21.3	1.1	3.9	-3.5	29.5*	0.6
O=c1[nH]c(CN2CCc3ccccc3C2)nc2ccccc12	-1.7	8.8	-2.1	-0.8	1.9	48.1*
Cc1cc(SCC#N)n2nc(C)c(-c3ccccc3)c2n1	0.6	2.2	1.4	47.6*	-2.9	4.0
COc1ccc(-n2c(=O)c3c4c(sc3n3cnnc23)CC(C)CC4)cc1 (configuration not stated)	31.0	-3.3	-2.6	48.2*	9.0	0.1
CC(=O)OC1(C(F)(F)F)Oc2ccccc2NC1=O (configuration not stated)	22.0	-1.0	74.7*	85.2*	60.7*	-2.2
COc1ccc(NC2=NCCC(=O)N2Cc2cccs2)cc1	-2.9	2.6	0.2	0.4	-2.2	9.7
O=C(CCN1CCc2ccccc2C1)Nc1ccccc1F	-3.1	15.5	0.8	-1.4	6.9	10.3
COc1cccc(OC)c1C(=O)N1CCN(c2c(Cc3ccccc3)c(C)nc3ncnn23)CC1	6.5	-1.8	2.1	.	-4.7	7.7
COc1cc(Cn2c(-c3nonc3N)nc3ccccc32)ccc1C	3.1	0.1	49.5*	23.3	30.3	-1.6
COc1ccccc1NC(=O)CCC(=O)O	.	12.1	33.2*	22.3	53.1	10.9
Cc1ccc(-c2cc(C(=O)NCc3ccccn3)no2)cc1	16.4	65.3*	2.7	13.7	6.8	8.2
N=c1c(C(=O)NC2CCCCC2)cc2c(=O)n3ccccc3nc2n1CCN1CCOCC1	1.4	-25.9	-3.3	-182.7	5.4	4.3
O=C(c1csc2ccccc12)n1cccn1	3.0	49.7*	1.8	8.4	7.8	52.0*
COc1cccc(NC2=NCC(=O)N2Cc2cccs2)c1	-0.7	15.4	-2.0	73.4*	3.9	12.0
Cn1c(C(=O)NCCCN2CCN(c3ccccc3F)CC2)cc2c(=O)n(C)c3ccccc3c21	34.0	12.3	3.8	5.8	4.5	4.0
Cn1c(=O)c2cc(NC(=O)c3ccccc3Cl)c(=O)oc2n(C)c1=O	1.7	14.4	5.1	.	8.9	20.4*
C=COCCn1c(-c2nonc2N)nc2ccccc21	?	4.0	14.9	85.5*	55.1*	6.1
Cc1ccc(Cn2c(-c3nonc3N)nc3ccccc32)cc1	-12.9	-117.2	21.8*	22.3	-1.2	-5.9
SMILES	CatS block	C1s block	CatB block	CatL block	CatB mix inh	Cathepsin G inh
COC(=O)c1ccc2c(c1)NC(=O)C(N1CCCCC1)S2 (configuration not stated)	0.4	-1.0	3.5	21.9	2.1	11.3
COC(=O)c1ccc2c(=O)n(CCC3=CCCCC3)c(SCC(=O)N3CCCC3)nc2c1	-12.1	-80.7	6.5	9.3	-10.2	-30.0
Cn1c(C(=O)NCCN2CCN(Cc3ccccc3)CC2)cc2c(=O)n(C)c3ccccc3c21	57.8*	-5.2	1.1	19.7	-0.5	-4.3
CCc1ccc(-c2cn(-c3nc(C)cc(C)n3)c(=N)o2)cc1	18.9	51.9*	5.1	9.8	5.1	7.6
COCCCNC(CC(=O)Nc1ccccc1C(=O)OC)C(=O)O (configuration not stated)	-1.8	21.8*	7.4	13.7	4.8	14.0
CCn1c(=O)cc(SCC(=O)NCc2ccccn2)c2ccccc21	-4.5	-5.8	-2.3	2.3	2.6	8.1
O=C(CC1Oc2ccccc2NC1=O)NC1CC1 (configuration not stated)	0.0	2.9	-4.2	.	-0.3	9.0
Cc1nn(C)c(C)c1NC(=O)c1ccnn1C	-2.3	21.0*	5.2	9.0	4.4	14.5
COc1ccc(C(=O)c2no[n+]([O-])c2C(=O)c2ccc(OC)cc2)cc1	8.4	6.1	31.0*	27.6	37.0*	0.9
